# Reference: publication PMC11006913
# Substitutions are numbered along the chain they refer to.
# Legend:
# Assay in all cases: PBM; 200 nM protein, PBS
# Conditions in all cases: dsDNA, one strand shown
# ALX4 [1] = molecular target: ALX4 (Homo sapiens, UniProt Q9H161 200-286)
# ALX4 [2] = molecular target: ALX4 (Homo sapiens, UniProt Q9H161 200-286, Q225E)
# HOXA2 [3] = molecular target: HOXA2 (Homo sapiens, UniProt O43364 129-215, R185T)
# ALX3 [4] = molecular target: ALX3 (Homo sapiens, UniProt O95076 139-225, N203Q)
# ALX3 (Homo sapiens, UniProt O95076 139-225, N203Q), sequence (O95076 139-225 N203Q): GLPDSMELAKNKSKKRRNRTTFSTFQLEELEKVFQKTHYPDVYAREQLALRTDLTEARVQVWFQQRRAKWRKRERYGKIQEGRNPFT
# PITX2 = PITX2 (Homo sapiens, UniProt Q99697 72-157)
# HOXA2 [5] = molecular target: HOXA2 (Homo sapiens, UniProt O43364 129-215, R185K)
# HOXA2 (Homo sapiens, UniProt O43364 129-215, R185K), sequence (O43364 129-215 R185K): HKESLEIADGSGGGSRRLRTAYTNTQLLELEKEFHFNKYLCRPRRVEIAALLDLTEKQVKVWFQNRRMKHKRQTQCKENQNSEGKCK
# ALX3 [6] = molecular target: ALX3 (Homo sapiens, UniProt O95076 139-225)
# ALX3 (Homo sapiens, UniProt O95076 139-225), sequence (O95076 139-225): as the sequence (O95076 139-225 N203Q) above, with Q65N counted along it
# ALX3 [7] = molecular target: ALX3 (Homo sapiens, UniProt O95076 139-225, L168Q)
# ALX3 (Homo sapiens, UniProt O95076 139-225, L168Q), sequence (O95076 139-225 L168Q): as the sequence (O95076 139-225 N203Q) above, with L30Q, Q65N counted along it
# ALX3 [8] = molecular target: ALX3 (Homo sapiens, UniProt O95076 139-225, L168V)
# ALX3 (Homo sapiens, UniProt O95076 139-225, L168V), sequence (O95076 139-225 L168V): as the sequence (O95076 139-225 N203Q) above, with L30V, Q65N counted along it
# HOXA2 [9] = molecular target: HOXA2 (Homo sapiens, UniProt O43364 129-215, Y150S)
# HOXA2 (Homo sapiens, UniProt O43364 129-215, Y150S), sequence (O43364 129-215 Y150S): as the sequence (O43364 129-215 R185K) above, with Y22S, K57R counted along it
# ALX3 [10] = molecular target: ALX3 (Homo sapiens, UniProt O95076 139-225, N203S)
# ALX3 (Homo sapiens, UniProt O95076 139-225, N203S), sequence (O95076 139-225 N203S): as the sequence (O95076 139-225 N203Q) above, with Q65S counted along it
# HOXA2 [11] = molecular target: HOXA2 (Homo sapiens, UniProt O43364 129-215)
# HOXA2 (Homo sapiens, UniProt O43364 129-215), sequence (O43364 129-215): as the sequence (O43364 129-215 R185K) above, with K57R counted along it
# VAX1 [12] = molecular target: VAX1 (Homo sapiens, UniProt Q5SQQ9 86-172)
# VAX1 (Homo sapiens, UniProt Q5SQQ9 86-172), sequence (Q5SQQ9 86-172): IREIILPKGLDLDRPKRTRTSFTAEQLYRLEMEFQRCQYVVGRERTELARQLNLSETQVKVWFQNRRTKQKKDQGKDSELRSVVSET
# VAX1 [13] = molecular target: VAX1 (Homo sapiens, UniProt Q5SQQ9 86-172, T142I)
# VAX1 (Homo sapiens, UniProt Q5SQQ9 86-172, T142I), sequence (Q5SQQ9 86-172 T142I): as the sequence (Q5SQQ9 86-172) above, with T57I counted along it
# VAX1 [14] = molecular target: VAX1 (Homo sapiens, UniProt Q5SQQ9 86-172, K157R)
# VAX1 (Homo sapiens, UniProt Q5SQQ9 86-172, K157R), sequence (Q5SQQ9 86-172 K157R): as the sequence (Q5SQQ9 86-172) above, with K72R counted along it
# ALX1 [15] = molecular target: ALX1 (Homo sapiens, UniProt Q15699 118-204, L144V)
# ALX1 (Homo sapiens, UniProt Q15699 118-204, L144V), sequence (Q15699 118-204 L144V): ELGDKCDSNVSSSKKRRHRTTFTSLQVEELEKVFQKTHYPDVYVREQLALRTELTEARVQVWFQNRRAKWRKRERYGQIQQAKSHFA
# ALX1 [16] = molecular target: ALX1 (Homo sapiens, UniProt Q15699 118-204, L144R)
# ALX1 (Homo sapiens, UniProt Q15699 118-204, L144R), sequence (Q15699 118-204 L144R): as the sequence (Q15699 118-204 L144V) above, with V27R counted along it
# PROP1 [17] = molecular target: PROP1 (Homo sapiens, UniProt O75360 56-141)
# PROP1 (Homo sapiens, UniProt O75360 56-141), sequence (O75360 56-141): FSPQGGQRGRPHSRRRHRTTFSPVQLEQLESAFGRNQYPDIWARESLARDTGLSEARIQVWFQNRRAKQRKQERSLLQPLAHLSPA
# HESX1 [18] = molecular target: HESX1 (Homo sapiens, UniProt Q9UBX0 95-180, R109Q)
# HESX1 (Homo sapiens, UniProt Q9UBX0 95-180, R109Q), sequence (Q9UBX0 95-180 R109Q): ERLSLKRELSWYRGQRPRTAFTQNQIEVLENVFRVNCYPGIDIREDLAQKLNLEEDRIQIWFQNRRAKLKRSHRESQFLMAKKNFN
# PROP1 [19] = molecular target: PROP1 (Homo sapiens, UniProt O75360 56-141, R99H)
# PROP1 (Homo sapiens, UniProt O75360 56-141, R99H), sequence (O75360 56-141 R99H): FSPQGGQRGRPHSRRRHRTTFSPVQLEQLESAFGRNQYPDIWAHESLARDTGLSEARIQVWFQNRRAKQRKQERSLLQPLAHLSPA
# PROP1 [20] = molecular target: PROP1 (Homo sapiens, UniProt O75360 56-141, F88S)
# PROP1 (Homo sapiens, UniProt O75360 56-141, F88S), sequence (O75360 56-141 F88S): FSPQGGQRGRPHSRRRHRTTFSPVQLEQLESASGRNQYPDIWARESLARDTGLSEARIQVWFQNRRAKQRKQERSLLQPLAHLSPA
# ALX1 [21] = molecular target: ALX1 (Homo sapiens, UniProt Q15699 118-204)
# ALX1 (Homo sapiens, UniProt Q15699 118-204), sequence (Q15699 118-204): as the sequence (Q15699 118-204 L144V) above, with V27L counted along it
# PAX4 [22] = molecular target: T1, PAX4 (Homo sapiens, UniProt O43316 9-242, R200K)
# T1 sequence: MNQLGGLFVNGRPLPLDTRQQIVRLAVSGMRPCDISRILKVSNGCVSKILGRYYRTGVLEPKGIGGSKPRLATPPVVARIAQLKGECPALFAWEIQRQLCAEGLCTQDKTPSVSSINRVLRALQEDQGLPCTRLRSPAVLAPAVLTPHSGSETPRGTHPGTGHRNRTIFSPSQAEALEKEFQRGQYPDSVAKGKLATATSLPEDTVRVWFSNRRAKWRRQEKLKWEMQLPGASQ
# PRRX1 [23] = molecular target: PRRX1 (Homo sapiens, UniProt P54821 80-166, F113S)
# PRRX1 (Homo sapiens, UniProt P54821 80-166, F113S), sequence (P54821 80-166 F113S): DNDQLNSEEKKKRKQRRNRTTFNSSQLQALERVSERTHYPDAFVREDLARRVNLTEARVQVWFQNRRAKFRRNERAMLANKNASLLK
# PAX4 [24] = molecular target: T2, PAX4 (Homo sapiens, UniProt O43316 9-242)
# T2 sequence: T1 sequence with K192R
# PAX4 [25] = molecular target: T3, PAX4 (Homo sapiens, UniProt O43316 9-242, R200Q)
# T3 sequence: T1 sequence with K192Q
# PAX4 [26] = molecular target: T4, PAX4 (Homo sapiens, UniProt O43316 9-242, F177V)
# T4 sequence: T1 sequence with F169V, K192R
# PAX4 [27] = molecular target: T5, PAX4 (Homo sapiens, UniProt O43316 9-242, F177Y)
# T5 sequence: T1 sequence with F169Y, K192R
# HESX1 [28] = molecular target: HESX1 (Homo sapiens, UniProt Q9UBX0 95-180, F115L)
# HESX1 (Homo sapiens, UniProt Q9UBX0 95-180, F115L), sequence (Q9UBX0 95-180 F115L): as the sequence (Q9UBX0 95-180 R109Q) above, with Q15R, F21L counted along it
# PAX4 [29] = molecular target: T6, PAX4 (Homo sapiens, UniProt O43316 9-242, R227W)
# T6 sequence: T1 sequence with K192R, R219W
# PRRX1 [30] = molecular target: PRRX1 (Homo sapiens, UniProt P54821 80-166)
# PRRX1 (Homo sapiens, UniProt P54821 80-166), sequence (P54821 80-166): as the sequence (P54821 80-166 F113S) above, with S34F counted along it
# ALX4 (Homo sapiens, UniProt Q9H161 200-286, Q225E), sequence (Q9H161 200-286 Q225E): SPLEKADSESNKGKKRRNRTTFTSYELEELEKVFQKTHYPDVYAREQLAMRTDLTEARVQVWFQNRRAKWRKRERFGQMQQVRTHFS
# ALX4 (Homo sapiens, UniProt Q9H161 200-286), sequence (Q9H161 200-286): as the sequence (Q9H161 200-286 Q225E) above, with E26Q counted along it
# HOXA2 (Homo sapiens, UniProt O43364 129-215, R185T), sequence (O43364 129-215 R185T): as the sequence (O43364 129-215 R185K) above, with K57T counted along it
sequence,measurement,setting,value
GAGGCACC,binding signal,ALX4 [1],"8.21 upbm affinity estimate (log intensity, higher = more binding, comparable within an allelic series)"
same,binding signal,ALX4 [2],"8.22 upbm affinity estimate (log intensity, higher = more binding, comparable within an allelic series)"
same,binding signal,HOXA2 [3],"7.41 upbm affinity estimate (log intensity, higher = more binding, comparable within an allelic series)"
same,binding signal,ALX3 [4],"7.66 upbm affinity estimate (log intensity, higher = more binding, comparable within an allelic series)"
same,binding signal,PITX2,"7.88 upbm affinity estimate (log intensity, higher = more binding, comparable within an allelic series)"
same,binding signal,HOXA2 [5],"10.5 upbm affinity estimate (log intensity, higher = more binding, comparable within an allelic series)"
same,binding signal,ALX3 [6],"7.72 upbm affinity estimate (log intensity, higher = more binding, comparable within an allelic series)"
same,binding signal,ALX3 [7],"7.51 upbm affinity estimate (log intensity, higher = more binding, comparable within an allelic series)"
same,binding signal,ALX3 [8],"7.67 upbm affinity estimate (log intensity, higher = more binding, comparable within an allelic series)"
same,binding signal,HOXA2 [9],"10.4 upbm affinity estimate (log intensity, higher = more binding, comparable within an allelic series)"
same,binding signal,ALX3 [10],"7.65 upbm affinity estimate (log intensity, higher = more binding, comparable within an allelic series)"
same,binding signal,HOXA2 [11],"7.42 upbm affinity estimate (log intensity, higher = more binding, comparable within an allelic series)"
AGGAGCCC,binding signal,ALX4 [1],"7.99 upbm affinity estimate (log intensity, higher = more binding, comparable within an allelic series)"
same,binding signal,ALX4 [2],"8.19 upbm affinity estimate (log intensity, higher = more binding, comparable within an allelic series)"
same,binding signal,VAX1 [12],"6.97 upbm affinity estimate (log intensity, higher = more binding, comparable within an allelic series)"
same,binding signal,VAX1 [13],"7.08 upbm affinity estimate (log intensity, higher = more binding, comparable within an allelic series)"
same,binding signal,VAX1 [14],"7.05 upbm affinity estimate (log intensity, higher = more binding, comparable within an allelic series)"
AATTAAAG,binding signal,ALX4 [1],"13.6 upbm affinity estimate (log intensity, higher = more binding, comparable within an allelic series)"
same,binding signal,ALX4 [2],"12.8 upbm affinity estimate (log intensity, higher = more binding, comparable within an allelic series)"
same,binding signal,ALX1 [15],"11.4 upbm affinity estimate (log intensity, higher = more binding, comparable within an allelic series)"
same,binding signal,ALX3 [4],"8.35 upbm affinity estimate (log intensity, higher = more binding, comparable within an allelic series)"
same,binding signal,ALX1 [16],"11 upbm affinity estimate (log intensity, higher = more binding, comparable within an allelic series)"
same,binding signal,ALX3 [6],"12.3 upbm affinity estimate (log intensity, higher = more binding, comparable within an allelic series)"
same,binding signal,PROP1 [17],"11.2 upbm affinity estimate (log intensity, higher = more binding, comparable within an allelic series)"
same,binding signal,HESX1 [18],"8.69 upbm affinity estimate (log intensity, higher = more binding, comparable within an allelic series)"
same,binding signal,PROP1 [19],"10.9 upbm affinity estimate (log intensity, higher = more binding, comparable within an allelic series)"
same,binding signal,ALX3 [7],"10.3 upbm affinity estimate (log intensity, higher = more binding, comparable within an allelic series)"
same,binding signal,ALX3 [8],"9.9 upbm affinity estimate (log intensity, higher = more binding, comparable within an allelic series)"
same,binding signal,PROP1 [20],"7.55 upbm affinity estimate (log intensity, higher = more binding, comparable within an allelic series)"
same,binding signal,ALX3 [10],"8.43 upbm affinity estimate (log intensity, higher = more binding, comparable within an allelic series)"
CCATTATC,binding signal,ALX4 [1],"11.3 upbm affinity estimate (log intensity, higher = more binding, comparable within an allelic series)"
same,binding signal,ALX4 [2],"10.2 upbm affinity estimate (log intensity, higher = more binding, comparable within an allelic series)"
GACCGTCC,binding signal,ALX4 [1],"8.08 upbm affinity estimate (log intensity, higher = more binding, comparable within an allelic series)"
same,binding signal,ALX4 [2],"8.15 upbm affinity estimate (log intensity, higher = more binding, comparable within an allelic series)"
same,binding signal,ALX1 [15],"6.23 upbm affinity estimate (log intensity, higher = more binding, comparable within an allelic series)"
same,binding signal,PITX2,"8.03 upbm affinity estimate (log intensity, higher = more binding, comparable within an allelic series)"
same,binding signal,ALX1 [16],"6.38 upbm affinity estimate (log intensity, higher = more binding, comparable within an allelic series)"
same,binding signal,ALX1 [21],"6.51 upbm affinity estimate (log intensity, higher = more binding, comparable within an allelic series)"
CGGGCCTC,binding signal,ALX4 [1],"8.16 upbm affinity estimate (log intensity, higher = more binding, comparable within an allelic series)"
same,binding signal,ALX4 [2],"8.25 upbm affinity estimate (log intensity, higher = more binding, comparable within an allelic series)"
same,binding signal,PROP1 [17],"6.76 upbm affinity estimate (log intensity, higher = more binding, comparable within an allelic series)"
same,binding signal,PROP1 [19],"6.84 upbm affinity estimate (log intensity, higher = more binding, comparable within an allelic series)"
same,binding signal,PROP1 [20],"6.55 upbm affinity estimate (log intensity, higher = more binding, comparable within an allelic series)"
GAGGACTC,binding signal,ALX4 [1],"8.06 upbm affinity estimate (log intensity, higher = more binding, comparable within an allelic series)"
same,binding signal,ALX4 [2],"8.19 upbm affinity estimate (log intensity, higher = more binding, comparable within an allelic series)"
same,binding signal,ALX1 [15],"6.41 upbm affinity estimate (log intensity, higher = more binding, comparable within an allelic series)"
same,binding signal,PITX2,"7.89 upbm affinity estimate (log intensity, higher = more binding, comparable within an allelic series)"
same,binding signal,ALX1 [16],"6.53 upbm affinity estimate (log intensity, higher = more binding, comparable within an allelic series)"
same,binding signal,ALX1 [21],"6.39 upbm affinity estimate (log intensity, higher = more binding, comparable within an allelic series)"
AATTATGT,binding signal,PAX4 [22],"11.6 upbm affinity estimate (log intensity, higher = more binding, comparable within an allelic series)"
same,binding signal,PRRX1 [23],"11 upbm affinity estimate (log intensity, higher = more binding, comparable within an allelic series)"
same,binding signal,PAX4 [24],"12.1 upbm affinity estimate (log intensity, higher = more binding, comparable within an allelic series)"
same,binding signal,ALX1 [15],"11.4 upbm affinity estimate (log intensity, higher = more binding, comparable within an allelic series)"
same,binding signal,PAX4 [25],"11.8 upbm affinity estimate (log intensity, higher = more binding, comparable within an allelic series)"
same,binding signal,ALX1 [16],"11.1 upbm affinity estimate (log intensity, higher = more binding, comparable within an allelic series)"
same,binding signal,PAX4 [26],"10.7 upbm affinity estimate (log intensity, higher = more binding, comparable within an allelic series)"
same,binding signal,PAX4 [27],"11 upbm affinity estimate (log intensity, higher = more binding, comparable within an allelic series)"
same,binding signal,PROP1 [17],"11 upbm affinity estimate (log intensity, higher = more binding, comparable within an allelic series)"
same,binding signal,PROP1 [19],"10.7 upbm affinity estimate (log intensity, higher = more binding, comparable within an allelic series)"
same,binding signal,PROP1 [20],"7.74 upbm affinity estimate (log intensity, higher = more binding, comparable within an allelic series)"
same,binding signal,HESX1 [28],"7.75 upbm affinity estimate (log intensity, higher = more binding, comparable within an allelic series)"
same,binding signal,PAX4 [29],"11 upbm affinity estimate (log intensity, higher = more binding, comparable within an allelic series)"
same,binding signal,PRRX1 [30],"13.3 upbm affinity estimate (log intensity, higher = more binding, comparable within an allelic series)"
GTCTTAAA,binding signal,PAX4 [22],"10.3 upbm affinity estimate (log intensity, higher = more binding, comparable within an allelic series)"
same,binding signal,PAX4 [24],"10.4 upbm affinity estimate (log intensity, higher = more binding, comparable within an allelic series)"
ACCCTCGG,binding signal,ALX4 [1],"8.1 upbm affinity estimate (log intensity, higher = more binding, comparable within an allelic series)"
same,binding signal,ALX4 [2],"8.11 upbm affinity estimate (log intensity, higher = more binding, comparable within an allelic series)"
same,binding signal,ALX1 [15],"6.49 upbm affinity estimate (log intensity, higher = more binding, comparable within an allelic series)"
same,binding signal,ALX1 [16],"6.58 upbm affinity estimate (log intensity, higher = more binding, comparable within an allelic series)"
same,binding signal,ALX1 [21],"6.48 upbm affinity estimate (log intensity, higher = more binding, comparable within an allelic series)"
